Test results taken from PMC7862700, “An all-to-all approach to the identification of sequence-specific readers for epigenetic DNA modifications on cytosine”.

Key:
Assay in all cases: DAPPL (digital affinity profiling via proximity ligation, sequencing); 10 mM Tris-HCl pH 7.5, 50 mM NaCl, 1 mM DTT, 4% glycerol, room temperature, 30 min; GST-TFs on glutathione beads, 16-mer random dsDNA library, 0.1% formaldehyde crosslink after washing; high values mean tight binding
FLI1 = molecular target: T1, FLI1 (Homo sapiens, UniProt Q01543 1-452); settings: protein: recombinant; tags: N-terminal GST; dsDNA, one strand shown
T1 sequence: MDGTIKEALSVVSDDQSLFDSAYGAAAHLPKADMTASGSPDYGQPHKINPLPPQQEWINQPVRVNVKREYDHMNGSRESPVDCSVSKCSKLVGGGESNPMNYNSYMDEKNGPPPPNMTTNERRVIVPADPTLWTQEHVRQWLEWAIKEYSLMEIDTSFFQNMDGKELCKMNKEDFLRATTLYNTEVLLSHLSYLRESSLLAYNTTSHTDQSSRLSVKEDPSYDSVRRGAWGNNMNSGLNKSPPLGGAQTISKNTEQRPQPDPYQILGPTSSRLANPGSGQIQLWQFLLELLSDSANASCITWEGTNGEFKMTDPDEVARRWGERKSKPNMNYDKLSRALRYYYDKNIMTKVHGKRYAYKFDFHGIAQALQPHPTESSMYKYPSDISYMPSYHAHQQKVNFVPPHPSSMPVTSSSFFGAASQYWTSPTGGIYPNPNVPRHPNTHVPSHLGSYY
Method in brief: (§1)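 Binding signal is defined as a hexamer's read frequency for one factor over its frequency for the tag-only sample. To obtain reads, GST-fused human transcription factors were expressed in yeast, captured on glutathione beads, barcoded with DNA and pooled with that sample. Pools met 200 nmole of a 16-mer random double-stranded DNA library in Tris/NaCl/DTT/glycerol buffer for 30 min at room temperature before washing, 0.1% formaldehyde crosslinking, proximity ligation (BsaI/T4 ligase, 1 h, 37 °C), PCR and Illumina NextSeq500 sequencing.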

ELK1 = molecular target: T2, ELK1 (Homo sapiens, UniProt P19419 1-428); settings: protein: recombinant; tags: N-terminal GST; dsDNA, one strand shown
T2 sequence: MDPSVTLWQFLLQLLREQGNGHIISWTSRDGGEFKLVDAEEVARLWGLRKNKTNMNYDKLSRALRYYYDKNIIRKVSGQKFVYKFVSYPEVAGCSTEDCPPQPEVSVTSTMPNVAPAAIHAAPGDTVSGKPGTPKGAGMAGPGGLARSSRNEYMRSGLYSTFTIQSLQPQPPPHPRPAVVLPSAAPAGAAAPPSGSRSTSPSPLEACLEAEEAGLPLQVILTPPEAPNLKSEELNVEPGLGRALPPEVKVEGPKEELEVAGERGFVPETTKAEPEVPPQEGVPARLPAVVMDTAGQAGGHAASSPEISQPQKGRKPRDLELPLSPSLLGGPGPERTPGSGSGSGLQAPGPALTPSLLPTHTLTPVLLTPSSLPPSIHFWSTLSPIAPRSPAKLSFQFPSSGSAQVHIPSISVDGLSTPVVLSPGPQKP
Method in brief: as §1

GABPA = molecular target: T3, GABPA (Homo sapiens, UniProt Q06546 1-454); settings: protein: recombinant; tags: N-terminal GST; dsDNA, one strand shown
T3 sequence: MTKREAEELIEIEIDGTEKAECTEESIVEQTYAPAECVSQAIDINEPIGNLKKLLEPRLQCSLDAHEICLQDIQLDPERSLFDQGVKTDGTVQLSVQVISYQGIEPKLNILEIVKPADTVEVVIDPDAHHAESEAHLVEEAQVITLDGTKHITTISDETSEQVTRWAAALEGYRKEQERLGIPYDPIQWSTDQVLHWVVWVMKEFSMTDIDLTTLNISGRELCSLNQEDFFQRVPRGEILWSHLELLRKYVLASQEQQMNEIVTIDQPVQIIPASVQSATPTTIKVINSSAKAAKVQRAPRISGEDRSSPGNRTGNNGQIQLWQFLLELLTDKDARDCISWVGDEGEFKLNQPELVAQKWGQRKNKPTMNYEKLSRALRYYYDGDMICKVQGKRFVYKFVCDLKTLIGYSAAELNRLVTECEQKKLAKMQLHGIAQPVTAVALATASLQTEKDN
Method in brief: as §1

ERG = molecular target: T4, ERG (Homo sapiens, UniProt P11308 1-479); settings: protein: recombinant; tags: N-terminal GST; dsDNA, one strand shown
T4 sequence: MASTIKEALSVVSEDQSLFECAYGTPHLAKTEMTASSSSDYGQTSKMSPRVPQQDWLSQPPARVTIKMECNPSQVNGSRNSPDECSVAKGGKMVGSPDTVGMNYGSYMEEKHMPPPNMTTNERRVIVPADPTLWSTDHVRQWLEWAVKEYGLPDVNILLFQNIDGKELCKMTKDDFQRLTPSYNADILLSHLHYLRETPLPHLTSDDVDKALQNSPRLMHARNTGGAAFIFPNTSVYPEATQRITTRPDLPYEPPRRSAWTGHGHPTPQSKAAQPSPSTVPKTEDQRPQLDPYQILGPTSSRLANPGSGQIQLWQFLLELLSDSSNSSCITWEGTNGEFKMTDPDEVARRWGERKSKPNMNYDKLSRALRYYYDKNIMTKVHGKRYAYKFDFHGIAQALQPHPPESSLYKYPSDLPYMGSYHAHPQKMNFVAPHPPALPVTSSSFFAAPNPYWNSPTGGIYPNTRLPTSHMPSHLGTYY
Method in brief: as §1

ELF1 = ELF1 (Homo sapiens, UniProt P32519 1-619); settings: protein: recombinant; tags: N-terminal GST; dsDNA, one strand shown
Method in brief: as §1

EHF = molecular target: T5, EHF (Homo sapiens, UniProt Q9NZC4 1-300); settings: protein: recombinant; tags: N-terminal GST; dsDNA, one strand shown
T5 sequence: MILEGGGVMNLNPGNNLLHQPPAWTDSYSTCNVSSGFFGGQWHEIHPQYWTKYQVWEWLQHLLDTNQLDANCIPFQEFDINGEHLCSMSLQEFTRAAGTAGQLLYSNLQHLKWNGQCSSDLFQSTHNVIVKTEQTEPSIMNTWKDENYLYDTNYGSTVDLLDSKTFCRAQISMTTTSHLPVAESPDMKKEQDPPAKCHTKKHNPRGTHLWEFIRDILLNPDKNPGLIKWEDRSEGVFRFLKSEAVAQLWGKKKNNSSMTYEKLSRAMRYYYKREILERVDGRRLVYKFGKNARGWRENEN
Method in brief: as §1

SPI1 = SPI1 (Homo sapiens, UniProt P17947 1-270); settings: protein: recombinant; tags: N-terminal GST; dsDNA, one strand shown
Method in brief: as §1

SPIB = SPIB (Homo sapiens, UniProt Q01892 1-262); settings: protein: recombinant; tags: N-terminal GST; dsDNA, one strand shown
Method in brief: as §1

ELK3 = molecular target: T6, ELK3 (Homo sapiens, UniProt P41970 1-407); settings: protein: recombinant; tags: N-terminal GST; dsDNA, one strand shown
T6 sequence: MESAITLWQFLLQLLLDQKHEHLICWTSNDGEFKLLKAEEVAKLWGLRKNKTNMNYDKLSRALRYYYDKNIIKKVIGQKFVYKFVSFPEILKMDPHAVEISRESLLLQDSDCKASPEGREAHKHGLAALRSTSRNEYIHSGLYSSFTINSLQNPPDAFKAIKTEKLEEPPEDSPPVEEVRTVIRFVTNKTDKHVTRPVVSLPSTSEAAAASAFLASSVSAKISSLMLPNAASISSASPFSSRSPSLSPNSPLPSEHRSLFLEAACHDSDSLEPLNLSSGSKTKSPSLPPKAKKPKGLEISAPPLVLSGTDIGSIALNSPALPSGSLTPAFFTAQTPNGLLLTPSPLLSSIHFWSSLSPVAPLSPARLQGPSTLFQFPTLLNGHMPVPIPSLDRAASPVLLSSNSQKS
Method in brief: as §1

FEV = molecular target: T7, FEV (Homo sapiens, UniProt Q99581 1-238); settings: protein: recombinant; tags: N-terminal GST; dsDNA, one strand shown
T7 sequence: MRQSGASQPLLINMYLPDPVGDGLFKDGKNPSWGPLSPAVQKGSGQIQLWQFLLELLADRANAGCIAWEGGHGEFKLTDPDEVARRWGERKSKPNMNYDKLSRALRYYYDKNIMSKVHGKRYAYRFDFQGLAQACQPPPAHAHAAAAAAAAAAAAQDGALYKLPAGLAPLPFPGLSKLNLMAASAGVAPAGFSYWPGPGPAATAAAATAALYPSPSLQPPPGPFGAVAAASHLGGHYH
Method in brief: as §1

ETV5 = ETV5 (Homo sapiens, UniProt P41161 1-510); settings: protein: recombinant; tags: N-terminal GST; dsDNA, one strand shown
Method in brief: as §1

HSF1 = HSF1 (Homo sapiens, UniProt Q00613 1-529); settings: protein: recombinant; tags: N-terminal GST; chain copies: 3; dsDNA, one strand shown
Method in brief: as §1

SPIC = molecular target: T8, SPIC (Homo sapiens, UniProt Q8N5J4 1-248); settings: protein: recombinant; tags: N-terminal GST; dsDNA, one strand shown
T8 sequence: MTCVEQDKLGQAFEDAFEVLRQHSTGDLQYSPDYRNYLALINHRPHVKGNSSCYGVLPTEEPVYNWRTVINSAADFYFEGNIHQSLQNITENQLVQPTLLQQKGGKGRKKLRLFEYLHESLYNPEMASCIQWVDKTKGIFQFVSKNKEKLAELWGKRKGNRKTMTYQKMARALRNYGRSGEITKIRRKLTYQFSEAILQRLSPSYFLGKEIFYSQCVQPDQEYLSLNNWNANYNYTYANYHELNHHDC
Method in brief: as §1

ELF4 = ELF4 (Homo sapiens, UniProt Q99607 1-663); settings: protein: recombinant; tags: N-terminal GST; dsDNA, one strand shown
Method in brief: as §1

ELK4 = molecular target: T9, ELK4 (Homo sapiens, UniProt P28324-2 1-405); settings: protein: recombinant; tags: N-terminal GST; dsDNA, one strand shown
T9 sequence: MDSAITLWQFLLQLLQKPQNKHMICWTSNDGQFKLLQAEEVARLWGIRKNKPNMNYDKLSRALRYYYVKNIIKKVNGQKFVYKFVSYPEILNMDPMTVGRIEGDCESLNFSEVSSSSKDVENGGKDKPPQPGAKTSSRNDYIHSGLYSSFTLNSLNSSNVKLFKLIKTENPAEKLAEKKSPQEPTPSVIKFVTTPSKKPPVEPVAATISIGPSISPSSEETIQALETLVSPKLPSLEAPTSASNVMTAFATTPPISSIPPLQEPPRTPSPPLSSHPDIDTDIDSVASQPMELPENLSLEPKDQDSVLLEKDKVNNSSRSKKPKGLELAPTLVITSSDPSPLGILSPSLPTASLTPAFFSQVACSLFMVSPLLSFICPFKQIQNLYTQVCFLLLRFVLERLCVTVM
Method in brief: as §1

ETV2 = molecular target: T10, ETV2 (Homo sapiens, UniProt O00321 1-342); settings: protein: recombinant; tags: N-terminal GST; dsDNA, one strand shown
T10 sequence: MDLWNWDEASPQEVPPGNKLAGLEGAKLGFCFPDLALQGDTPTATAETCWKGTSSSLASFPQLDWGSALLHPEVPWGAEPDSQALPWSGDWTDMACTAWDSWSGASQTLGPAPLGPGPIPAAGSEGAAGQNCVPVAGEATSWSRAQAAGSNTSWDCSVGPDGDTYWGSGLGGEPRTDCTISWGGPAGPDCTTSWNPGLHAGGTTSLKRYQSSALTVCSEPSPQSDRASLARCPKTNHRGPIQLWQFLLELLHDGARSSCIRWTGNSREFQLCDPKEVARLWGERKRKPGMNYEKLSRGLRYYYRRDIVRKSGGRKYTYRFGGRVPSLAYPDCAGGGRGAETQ
Method in brief: as §1

CRX = CRX (Homo sapiens, UniProt O43186 1-299); settings: protein: recombinant; tags: N-terminal GST; dsDNA, one strand shown
Method in brief: as §1

ETV1 = ETV1 (Homo sapiens, UniProt P50549 1-477); settings: protein: recombinant; tags: N-terminal GST; dsDNA, one strand shown
Method in brief: as §1

Chain of ELF4 (Q99607 whole entry): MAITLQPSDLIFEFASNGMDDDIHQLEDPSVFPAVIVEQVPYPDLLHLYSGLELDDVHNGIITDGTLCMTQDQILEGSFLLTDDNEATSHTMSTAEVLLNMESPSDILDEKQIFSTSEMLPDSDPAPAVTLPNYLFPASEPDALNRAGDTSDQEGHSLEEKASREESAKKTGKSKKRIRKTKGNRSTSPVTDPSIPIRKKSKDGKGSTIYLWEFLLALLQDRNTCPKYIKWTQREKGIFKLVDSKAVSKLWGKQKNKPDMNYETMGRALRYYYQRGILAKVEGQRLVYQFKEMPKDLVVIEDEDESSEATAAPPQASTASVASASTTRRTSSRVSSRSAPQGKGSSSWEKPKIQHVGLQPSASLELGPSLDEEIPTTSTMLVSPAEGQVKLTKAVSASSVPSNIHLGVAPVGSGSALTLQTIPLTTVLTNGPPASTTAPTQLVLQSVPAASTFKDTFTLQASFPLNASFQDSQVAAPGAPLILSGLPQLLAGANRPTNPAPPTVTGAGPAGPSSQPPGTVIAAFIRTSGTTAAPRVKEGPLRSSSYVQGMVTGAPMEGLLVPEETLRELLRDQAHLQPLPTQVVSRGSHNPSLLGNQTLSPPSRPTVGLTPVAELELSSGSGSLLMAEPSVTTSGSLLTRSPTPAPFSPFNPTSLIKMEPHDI
Chain of ELF1 (P32519 whole entry): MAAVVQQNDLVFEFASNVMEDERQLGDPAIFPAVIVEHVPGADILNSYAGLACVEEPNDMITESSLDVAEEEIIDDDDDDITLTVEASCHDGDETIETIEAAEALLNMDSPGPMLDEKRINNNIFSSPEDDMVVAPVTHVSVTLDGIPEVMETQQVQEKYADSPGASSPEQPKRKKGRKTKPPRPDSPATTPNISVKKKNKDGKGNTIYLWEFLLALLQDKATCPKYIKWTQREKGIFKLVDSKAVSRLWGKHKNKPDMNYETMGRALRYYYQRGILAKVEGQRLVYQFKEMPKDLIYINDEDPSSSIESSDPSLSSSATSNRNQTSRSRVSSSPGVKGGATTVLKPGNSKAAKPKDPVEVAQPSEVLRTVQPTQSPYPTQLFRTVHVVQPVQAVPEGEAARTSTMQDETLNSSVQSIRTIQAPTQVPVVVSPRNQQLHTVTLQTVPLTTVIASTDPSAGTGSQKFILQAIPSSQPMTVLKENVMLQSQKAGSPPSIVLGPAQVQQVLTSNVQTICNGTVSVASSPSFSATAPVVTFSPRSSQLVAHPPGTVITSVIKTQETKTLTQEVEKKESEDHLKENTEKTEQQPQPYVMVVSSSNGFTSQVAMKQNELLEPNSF
Chain of ETV5 (P41161 whole entry): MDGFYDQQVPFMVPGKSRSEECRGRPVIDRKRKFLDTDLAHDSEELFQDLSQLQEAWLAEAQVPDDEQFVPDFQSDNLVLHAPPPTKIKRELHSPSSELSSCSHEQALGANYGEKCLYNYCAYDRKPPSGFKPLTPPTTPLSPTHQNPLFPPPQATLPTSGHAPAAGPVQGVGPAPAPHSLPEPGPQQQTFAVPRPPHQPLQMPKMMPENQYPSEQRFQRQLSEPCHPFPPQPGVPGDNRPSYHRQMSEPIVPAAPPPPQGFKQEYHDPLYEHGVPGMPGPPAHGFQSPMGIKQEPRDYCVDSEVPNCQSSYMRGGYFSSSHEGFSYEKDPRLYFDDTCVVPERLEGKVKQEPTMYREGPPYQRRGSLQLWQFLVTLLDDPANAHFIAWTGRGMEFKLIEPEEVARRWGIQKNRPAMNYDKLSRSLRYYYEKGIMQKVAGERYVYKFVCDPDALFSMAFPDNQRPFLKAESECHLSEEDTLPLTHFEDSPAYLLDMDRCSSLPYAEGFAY
Chain of SPIB (Q01892 whole entry): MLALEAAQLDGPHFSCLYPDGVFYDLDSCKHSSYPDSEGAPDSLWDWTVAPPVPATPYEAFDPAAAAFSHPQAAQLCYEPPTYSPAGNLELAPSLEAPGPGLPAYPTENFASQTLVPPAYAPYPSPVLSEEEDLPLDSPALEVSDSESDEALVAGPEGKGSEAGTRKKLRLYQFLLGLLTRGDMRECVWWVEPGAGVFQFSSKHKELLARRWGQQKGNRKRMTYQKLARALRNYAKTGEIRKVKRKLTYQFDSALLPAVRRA
Chain of HSF1 (Q00613 whole entry): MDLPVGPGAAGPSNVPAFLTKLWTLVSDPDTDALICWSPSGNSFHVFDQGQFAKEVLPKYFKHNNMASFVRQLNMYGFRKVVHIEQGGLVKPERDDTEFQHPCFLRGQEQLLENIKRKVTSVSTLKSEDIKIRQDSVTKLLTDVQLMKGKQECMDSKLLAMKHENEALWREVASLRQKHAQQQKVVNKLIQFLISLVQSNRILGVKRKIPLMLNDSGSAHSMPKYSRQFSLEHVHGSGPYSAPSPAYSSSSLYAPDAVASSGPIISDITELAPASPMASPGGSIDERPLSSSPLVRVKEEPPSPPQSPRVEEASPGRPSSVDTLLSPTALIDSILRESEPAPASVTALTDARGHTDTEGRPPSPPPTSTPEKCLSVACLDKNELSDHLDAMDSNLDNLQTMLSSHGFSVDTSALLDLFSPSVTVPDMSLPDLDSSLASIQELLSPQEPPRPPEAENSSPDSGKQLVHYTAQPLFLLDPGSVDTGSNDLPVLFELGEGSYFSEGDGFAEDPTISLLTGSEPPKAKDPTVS
Chain of CRX (O43186 whole entry): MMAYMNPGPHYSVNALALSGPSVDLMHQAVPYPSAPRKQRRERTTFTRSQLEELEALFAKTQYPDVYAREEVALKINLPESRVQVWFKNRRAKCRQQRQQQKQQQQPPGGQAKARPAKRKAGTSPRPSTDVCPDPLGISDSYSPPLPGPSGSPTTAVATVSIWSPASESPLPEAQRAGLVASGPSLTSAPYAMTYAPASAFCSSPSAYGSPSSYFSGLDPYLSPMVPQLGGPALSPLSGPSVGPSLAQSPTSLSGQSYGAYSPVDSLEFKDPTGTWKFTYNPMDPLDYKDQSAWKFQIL
Chain of ETV1 (P50549 whole entry): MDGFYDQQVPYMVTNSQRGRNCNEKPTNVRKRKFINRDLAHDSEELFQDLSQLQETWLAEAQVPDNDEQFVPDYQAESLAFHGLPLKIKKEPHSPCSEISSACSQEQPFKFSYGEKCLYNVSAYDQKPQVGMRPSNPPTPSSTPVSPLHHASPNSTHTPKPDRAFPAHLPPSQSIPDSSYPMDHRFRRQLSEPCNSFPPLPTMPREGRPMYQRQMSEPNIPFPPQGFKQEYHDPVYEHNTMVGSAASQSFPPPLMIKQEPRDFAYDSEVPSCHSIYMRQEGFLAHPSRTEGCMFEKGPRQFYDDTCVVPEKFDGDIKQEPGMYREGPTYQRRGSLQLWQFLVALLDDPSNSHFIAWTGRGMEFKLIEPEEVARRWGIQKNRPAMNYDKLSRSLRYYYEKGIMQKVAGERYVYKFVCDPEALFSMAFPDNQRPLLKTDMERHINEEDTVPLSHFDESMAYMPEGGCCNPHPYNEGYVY

In the case of TTATCA, the binding signal (FLI1) is reported as 1.16 fold enrichment (6-mer frequency, TF over GST control), the binding signal (ELK1) is reported as 1.15 fold enrichment (6-mer frequency, TF over GST control) and the binding signal (GABPA) is reported as 1.05 fold enrichment (6-mer frequency, TF over GST control). For the same sequence, the binding signal (ERG) was 1.06 fold enrichment (6-mer frequency, TF over GST control), the binding signal (ELF1) was 1.15 fold enrichment (6-mer frequency, TF over GST control) and the binding signal (EHF) was 1.02 fold enrichment (6-mer frequency, TF over GST control). For the same sequence, the binding signal (SPI1) was 1.09 fold enrichment (6-mer frequency, TF over GST control), the binding signal (SPIB) was 1.1 fold enrichment (6-mer frequency, TF over GST control) and the binding signal (ELK3) was 1.17 fold enrichment (6-mer frequency, TF over GST control). The binding signal (FEV) was 1.06 fold enrichment (6-mer frequency, TF over GST control), the binding signal (ETV5) was 1.05 fold enrichment (6-mer frequency, TF over GST control) and the binding signal (HSF1) was 1.44 fold enrichment (6-mer frequency, TF over GST control). The binding signal (SPIC) was 1.12 fold enrichment (6-mer frequency, TF over GST control), the binding signal (ELF4) was 1.08 fold enrichment (6-mer frequency, TF over GST control) and the binding signal (ELK4) was 1.2 fold enrichment (6-mer frequency, TF over GST control). For the same sequence, the binding signal (ETV2) was 1.13 fold enrichment (6-mer frequency, TF over GST control), the binding signal (CRX) was 2.19 fold enrichment (6-mer frequency, TF over GST control) and the binding signal (ETV1) was 1.06 fold enrichment (6-mer frequency, TF over GST control).
